BJeLR viability: BJeLR cell viability loss | BJeLR (HRASV12) viability, CellTiter-Glo ATP luminescence, 48 h | inhibition, % (test concentration not listed) | 0.17% of 300,000 active | AID 1554; in the data active = inhibition above about 50%; inconclusive = no clear call, values can overlap the other calls
Anthrax LF prot: blocks Bacillus anthracis lethal factor protease | P15917 | multiplex microsphere protease cleavage assay, LF | inhibition, % at 10 µM | 0.12% of 360,000 active | AID 588501; also: plate controls were buffer without enzyme for full effect and enzyme alone for no effect
Autofluor counter: flagged as autofluorescent in microsphere protease counterscreen; compound autofluorescence counterscreen, microsphere flow cytometry; active compounds read high; fluorescence intensity (concentration not given with the values); 3.1% of 360,000 active; in the data active = fluorescence intensity above about 16000; inconclusive = no clear call, values can overlap the other calls
BoNT F protease: inhibitors of Botulinum neurotoxin F light chain protease; Multiplex microsphere protease cleavage assay, flow cytometry; inhibition, % at 10 µM; 0.22% of 360,000 active; in the data active = inhibition above about 35%, passing the limit was not always enough; inconclusive = no clear call, values can overlap the other calls; also: plate controls were buffer without enzyme for full effect and enzyme alone for no effect
BH1578 lux ind: inducers of Vibrio cholerae quorum light production without autoinducers. V. cholerae BH1578 lux reporter, luminescence, 6 h. activation, % at 18.7 µM. AID 588436. 0.16% of 350,000 active; in the data active = activation mostly above about 9.7%, no sharp cut-off; inconclusive = no clear call, values can overlap the other calls; inactive = mostly below about 3.7%
BoNT-A LC inh2: blocks Botulinum neurotoxin A light chain protease; multiplex microsphere protease substrate cleavage, flow cytometry; inhibition, % at 10 µM; 0.17% of 360,000 active; AID 588499; also: plate controls were buffer without enzyme for full effect and enzyme alone for no effect
* marks the source's active call; other numbers are inactive results. Only some compounds are listed: those with a hit (about 3.7% of all), similar ones and a draw of the others. Rule as the data show it, unless noted: active = inhibition above about 30%; inconclusive = no clear call, values can overlap the other calls; inactive = below that.

Screening FC(F)(F)c1ccc2c(c1)n(Cc1ccccc1)c1[n+]2CCCCC1 returned BJeLR viability 5, Anthrax LF prot -2, Autofluor counter 20850*, BoNT F protease 17, BH1578 lux ind inactive and BoNT-A LC inh2 7.
`O=C(O)c1oc2ccccc2c1-n1cccc1` gave BJeLR viability 2, Anthrax LF prot -4, Autofluor counter 16703*, BoNT F protease -2, BH1578 lux ind inactive and BoNT-A LC inh2 -2.
Screening CCOc1ccc(N=C(NC#N)SCC(=O)NC2CC2)cc1 returned BJeLR viability -2, Anthrax LF prot -2, Autofluor counter 23167*, BoNT F protease -1, BH1578 lux ind -1 and BoNT-A LC inh2 inconclusive.
`CSc1c(C#N)c(N)c(C#N)c2c1COC(C)(C)C2` gave BJeLR viability 3, Anthrax LF prot 0, Autofluor counter 21535*, BoNT F protease 5, BH1578 lux ind 0 and BoNT-A LC inh2 2.
Screening OCCNc1nc(C2CC2)nc2c1nnn2Cc1ccccc1Cl returned BJeLR viability 2, Anthrax LF prot 0, Autofluor counter 23293*, BoNT F protease -2, BH1578 lux ind inactive and BoNT-A LC inh2 inconclusive.
For Cc1ccccc1NC(=O)c1csc2c1CCCC2 the results were BJeLR viability -2, Anthrax LF prot -4, Autofluor counter 20804*, BoNT F protease -4, BH1578 lux ind 0 and BoNT-A LC inh2 -3.
Cc1ccc(NC(=O)/C=C/c2ccc([N+](=O)[O-])s2)cc1 was read as BJeLR viability 59*, Anthrax LF prot -2, Autofluor counter 2161, BoNT F protease 2, BH1578 lux ind 1 and BoNT-A LC inh2 0.
CCc1ccc2c(c1)[C@]1(C(=O)N2)[C@@H]2C(=O)N(Cc3ccccc3)C(=O)[C@@H]2[C@@H]2CCCN21 was read as BJeLR viability -7, Anthrax LF prot -2, Autofluor counter 21738*, BoNT F protease 4, BH1578 lux ind inactive and BoNT-A LC inh2 2.
For CCOc1ccc(N=C(NC#N)SCC)cc1 the results were BJeLR viability -3, Anthrax LF prot -6, Autofluor counter 13339, BoNT F protease -13, BH1578 lux ind 0 and BoNT-A LC inh2 -6.
Screening COc1ccc(N2CCN(C(=O)C3CCN(S(=O)(=O)c4cccs4)CC3)CC2)cc1 returned BJeLR viability 5, Anthrax LF prot -7, Autofluor counter 5050, BoNT F protease -14, BH1578 lux ind 1 and BoNT-A LC inh2 -1.
Screening Cc1cccc(CCNC(=O)COc2cc(=O)n(C)c3ccccc23)c1 returned BJeLR viability 7, Anthrax LF prot -2, Autofluor counter 2251, BoNT F protease -17, BH1578 lux ind 2 and BoNT-A LC inh2 -2.
For CC1(c2nc3ccccc3[nH]2)c2ccccc2C(=O)N1C1CC1 (stereo not drawn) the results were Anthrax LF prot -7, Autofluor counter 5003, BoNT F protease 8 and BoNT-A LC inh2 0.
Screening CCC(CC)C(=O)Nc1cccc(C(=O)Nc2ccc(S(=O)(=O)Nc3ccc(C)cc3)cc2)c1 returned BJeLR viability -3, Anthrax LF prot 1, Autofluor counter 22769*, BoNT F protease -4, BH1578 lux ind inactive and BoNT-A LC inh2 0.
Nc1ccccc1-c1nnn(CC(=O)Nc2ccc3c(c2)OCCO3)n1 was read as BJeLR viability -1, Anthrax LF prot 0, Autofluor counter 5856, BoNT F protease -2, BH1578 lux ind 0 and BoNT-A LC inh2 2.
COc1ccc(C(=O)N/C(=C\c2ccc(Cl)cc2)C(=O)NCc2ccncc2)cc1 was read as Anthrax LF prot -5, Autofluor counter 3631, BoNT F protease -6, BH1578 lux ind inactive and BoNT-A LC inh2 0.
Screening O=C(Nc1ccc2c(c1)OCO2)c1cc(C2CCCCN2S(=O)(=O)Cc2ccccc2)on1 (stereo not drawn) returned Anthrax LF prot 3, Autofluor counter 3500, BoNT F protease 1, BH1578 lux ind 0 and BoNT-A LC inh2 1.
Screening COc1ccccc1OCC(=O)Nc1ccc(NC(=O)COc2ccccc2OC)cc1 returned BJeLR viability -7, Anthrax LF prot -7, Autofluor counter 4387, BoNT F protease -1, BH1578 lux ind inactive and BoNT-A LC inh2 1.
Screening CC1CC(C)CN(C(=O)Cn2c(=O)n(CCCCC(=O)NC3CCCC3)c(=O)c3ccccc32)C1 (stereo not drawn) returned BJeLR viability 2, Anthrax LF prot 2, Autofluor counter 3620, BoNT F protease 37*, BH1578 lux ind inactive and BoNT-A LC inh2 0.
For O=C(CSc1nc2ccccc2c(=O)n1NC(=O)Cc1ccccc1)NCc1ccccc1 the results were BJeLR viability -3, Anthrax LF prot 0, Autofluor counter 23372*, BoNT F protease -7, BH1578 lux ind 7 and BoNT-A LC inh2 -2.
Screening CN(Cc1ccccc1)C(=O)CN1CCN(S(=O)(=O)c2ccccc2F)CC1 returned Anthrax LF prot -2, Autofluor counter 3524, BoNT F protease -4, BH1578 lux ind -1 and BoNT-A LC inh2 0.
Screening COc1ccc(NC(=O)c2c(OC)cccc2OC)c(OC)c1 returned BJeLR viability -2, Anthrax LF prot -19, Autofluor counter 16438*, BoNT F protease -16, BH1578 lux ind inactive and BoNT-A LC inh2 15.
`COc1ccc([C@H]2CC(=O)C[C@@H](CCn3cc(-c4ccncc4)nn3)O2)cc1` gave Anthrax LF prot -3, Autofluor counter 5964, BoNT F protease -1 and BoNT-A LC inh2 -1.
For O=C(CCN1C(=O)c2ccccc2C1=O)Nc1ccc(S(=O)(=O)N2CCOCC2)cc1 the results were BJeLR viability 11, Anthrax LF prot -2, Autofluor counter 22292*, BoNT F protease -6, BH1578 lux ind 0 and BoNT-A LC inh2 -6.
For Cc1ccc(NC(=S)NNC(=O)CCn2cc(C)cn2)cc1 the results were BJeLR viability 4, Anthrax LF prot 0, Autofluor counter 20267*, BoNT F protease 2, BH1578 lux ind -1 and BoNT-A LC inh2 1.
Screening CC(=O)C1CCC2C3C=CC4=CC(=O)CCC4(C)C3CCC12C (stereo not drawn) returned Anthrax LF prot -2, Autofluor counter 4378, BoNT F protease 0, BH1578 lux ind 0 and BoNT-A LC inh2 -1.
Screening COc1cccc(NC(=O)CSc2nc3ccccc3c(=O)n2CCCC(=O)N2CCCC2)c1 returned BJeLR viability -5, Anthrax LF prot -3, Autofluor counter 23337*, BoNT F protease 1, BH1578 lux ind 0 and BoNT-A LC inh2 inconclusive.
O=C(c1c(F)cccc1F)N1CCCC(c2nc(-c3ccc(Cl)cc3)no2)C1 (stereo not drawn) was read as BJeLR viability 2, Anthrax LF prot -7, Autofluor counter 3848, BoNT F protease inconclusive, BH1578 lux ind inactive and BoNT-A LC inh2 4.
Screening COc1ccc(CN2CCC[C@]3(N[C@H](c4ccccc4)[C@@H]4C(=O)N(Cc5ccccc5)C(=O)[C@@H]43)C2=O)cc1 returned Anthrax LF prot -7, Autofluor counter 4141, BoNT F protease -9, BH1578 lux ind inactive and BoNT-A LC inh2 -1.

High-throughput results (PubChem BioAssay)
